Reference: PubChem BioAssay (Tox21)
Inconclusive results are not listed. Active and inactive are the calls of the source. Unless noted, calls follow the shape of the dose curve; as a rule, active = well fitted curve in the direction sought with a large enough effect in the repeat runs; inconclusive = weak or mixed curves; inactive = no such curve, though single readings can be large; an effect the other way counts as inactive or inconclusive.

Tests used:
[1] = qHTS assay to identify small molecule agonists of the peroxisome proliferator-activated receptor delta (PPARd) signaling pathway - cell viability counter screen (AID 743211); also: nearly all actives have a fitted effect of over 55% in size
How it was run: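 Read-out: CellTiter-Glo luminescence, 30 min RT, measured in the same wells as the beta-lactamase reporter. Cells: GeneBLAzer PPAR delta UAS-bla HEK293H, 3000 cells/well, compound exposure 17 h at 37C.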

[2] = biological target: Peroxisome proliferator-activated receptor delta (Homo sapiens) (UniProt Q03181); assay: qHTS assay to identify small molecule agonists of the peroxisome proliferator-activated receptor delta (PPARd) signaling pathway (AID 743212; calls by dose curve)
Chain of Peroxisome proliferator-activated receptor delta (Homo sapiens) (Q03181 whole entry, looked up): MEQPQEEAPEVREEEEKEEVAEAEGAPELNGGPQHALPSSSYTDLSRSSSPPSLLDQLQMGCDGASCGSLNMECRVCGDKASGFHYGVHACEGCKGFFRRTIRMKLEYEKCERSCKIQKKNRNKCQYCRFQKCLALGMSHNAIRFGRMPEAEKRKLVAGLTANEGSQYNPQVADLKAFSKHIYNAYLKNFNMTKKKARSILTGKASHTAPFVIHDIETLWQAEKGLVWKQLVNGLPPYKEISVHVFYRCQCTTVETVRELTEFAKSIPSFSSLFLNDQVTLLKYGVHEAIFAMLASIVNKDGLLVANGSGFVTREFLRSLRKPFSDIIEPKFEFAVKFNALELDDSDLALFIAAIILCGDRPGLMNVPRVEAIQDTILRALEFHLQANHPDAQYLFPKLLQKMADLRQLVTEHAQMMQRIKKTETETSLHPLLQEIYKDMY
How it was run: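 GeneBLAzer UAS-bla HEK293H cells carrying a PPARδ construct were exposed to compounds at 37 °C. Beta-lactamase activity was read by FRET fluorescence after 2 h at room temperature with LiveBLAzer B/G substrate.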

[3] = qHTS assay to identify small molecule antagonists of the peroxisome proliferator-activated receptor delta (PPARd) signaling pathway - cell viability counter screen (AID 743213); also: nearly all actives have a fitted effect of over 50% in size
How it was run: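 Agonist-stimulated (L165041, 300 nM final) HEK293H PPARd UAS-bla cells are exposed to compounds for 17 h at 37 C, and ATP-based luminescence (CellTiter-Glo) from the same wells reports cytotoxicity.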

[4] = biological target: Peroxisome proliferator-activated receptor delta (Homo sapiens) (UniProt Q03181); assay: qHTS assay to identify small molecule antagonists of the peroxisome proliferator-activated receptor delta (PPARd) signaling pathway (AID 743215; active = well fitted inhibition curve with a large enough effect in the signal ratio in the repeat runs, not every such curve was filed as active; the % refers to the signal ratio; also: series mostly up to about 62 µM)
How it was run: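 PPARd UAS-bla HEK293H cells were pre-incubated 5 h at 37 C, then given test compounds in DMSO plus agonist L165041 (300 nM final). After 17 h at 37 C, beta-lactamase FRET substrate was added; fluorescence read after 2 h at room temperature.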

[5] = biological target: Bile acid receptor (Homo sapiens) (UniProt Q96RI1); assay: qHTS assay to identify small molecule antagonists of the farnesoid-X-receptor (FXR) signaling pathway (AID 743217; active = well fitted inhibition curve with a large enough effect in the signal ratio in the repeat runs, not every such curve was filed as active; the % refers to the signal ratio)
Chain of Bile acid receptor (Homo sapiens) (Q96RI1 whole entry, looked up): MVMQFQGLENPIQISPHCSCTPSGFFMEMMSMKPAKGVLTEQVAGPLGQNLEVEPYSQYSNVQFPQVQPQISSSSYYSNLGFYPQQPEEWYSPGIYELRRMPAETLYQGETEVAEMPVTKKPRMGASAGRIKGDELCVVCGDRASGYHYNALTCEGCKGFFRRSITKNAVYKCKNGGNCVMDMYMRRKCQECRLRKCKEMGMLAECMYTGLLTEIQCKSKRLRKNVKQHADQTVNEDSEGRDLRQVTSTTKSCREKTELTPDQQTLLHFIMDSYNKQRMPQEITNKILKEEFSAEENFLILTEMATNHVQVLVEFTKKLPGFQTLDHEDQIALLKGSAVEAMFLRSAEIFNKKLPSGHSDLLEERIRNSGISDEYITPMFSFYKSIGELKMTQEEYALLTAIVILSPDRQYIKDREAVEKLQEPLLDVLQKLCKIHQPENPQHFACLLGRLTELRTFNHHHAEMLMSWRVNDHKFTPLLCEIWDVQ
How it was run: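 FXR-UAS-bla HEK 293T cells pre-incubated 5 h at 37 °C, then exposed to compounds with chenodeoxycholic acid (50 uM final) for 16 h at 37 °C. Beta-lactamase reporter read by LiveBLAzer B/G FRET substrate fluorescence after 2 h at room temperature.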

[6] = qHTS assay to identify small molecule agonists of the farnesoid-X-receptor (FXR) signaling pathway - cell viability counter screen (AID 743218); also: nearly all actives have a fitted effect of over 45% in size
How it was run: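 FXR-UAS-bla HEK 293T cells, plated 5 h at 37 C, were exposed to compounds for 16 h at 37 C. CellTiter-Glo was then added to the same wells as the bla readout; luminescence read after 30 min at room temperature.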

[7] = biological target: Bile acid receptor (Homo sapiens) (UniProt Q96RI1); assay: qHTS assay to identify small molecule agonists of the farnesoid-X-receptor (FXR) signaling pathway (AID 743220; active = well fitted activation curve with a large enough effect in the signal ratio in the repeat runs, not every such curve was filed as active; the % refers to the signal ratio)
How it was run: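 Beta-lactamase reporter under UAS control in GeneBLAzer FXR HEK 293T cells (5000/well) measured with LiveBLAzer FRET substrate after 2 h at room temperature. Compound exposure lasted 16 h at 37C.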

[8] = qHTS assay to identify small molecule antagonists of the farnesoid-X-receptor (FXR) signaling pathway - cell viability counter screen (AID 743221; active = well fitted cell-killing curve with a large enough effect in the repeat runs, not every such curve was filed as active; also: nearly all actives have a fitted effect of over 50% in size)
How it was run: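 HEK 293T FXR-bla cells, 5 h pre-incubation; compound + CDCA 50 uM final, 16 h, 37 C; beta-lactamase FRET read first, then CellTiter-Glo luminescence, 30 min RT.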

[9] = biological target: Vitamin D3 receptor (Homo sapiens) (UniProt P11473); assay: qHTS assay to identify small molecule agonists of the vitamin D receptor (VDR) signaling pathway (AID 743222; calls by dose curve)
Chain of Vitamin D3 receptor (Homo sapiens) (P11473 whole entry, looked up): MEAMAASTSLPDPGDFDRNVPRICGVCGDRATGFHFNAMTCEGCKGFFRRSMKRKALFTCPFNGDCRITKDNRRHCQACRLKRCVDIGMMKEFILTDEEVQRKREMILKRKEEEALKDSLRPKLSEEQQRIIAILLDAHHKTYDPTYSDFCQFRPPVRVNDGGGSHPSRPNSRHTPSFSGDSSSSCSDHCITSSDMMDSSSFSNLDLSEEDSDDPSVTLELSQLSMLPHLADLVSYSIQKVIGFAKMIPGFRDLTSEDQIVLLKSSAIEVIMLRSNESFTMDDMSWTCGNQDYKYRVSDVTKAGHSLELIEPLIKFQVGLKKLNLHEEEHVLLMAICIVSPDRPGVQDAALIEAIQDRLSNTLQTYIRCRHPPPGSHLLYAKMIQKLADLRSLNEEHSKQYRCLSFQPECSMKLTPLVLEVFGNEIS
How it was run: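 VDR-bla cells were plated 4 h at 37C/5% CO2, then exposed to compounds in DMSO for 16 h. After LiveBLAzer B/G FRET substrate addition and 2 h at room temperature, beta-lactamase reporter fluorescence was read.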

[10] = biological target: Vitamin D3 receptor (Homo sapiens) (UniProt P11473); assay: qHTS assay to identify small molecule antagonists of the vitamin D receptor (VDR) signaling pathway (AID 743223; active = well fitted inhibition curve with a large enough effect in the signal ratio in the repeat runs, not every such curve was filed as active; the % refers to the signal ratio)
How it was run: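 Beta-lactamase reporter read-out: FRET substrate fluorescence after 2 h at room temperature, following 16 h exposure of VDR-bla cells to test compound plus 3 nM (final) 1alpha,25-dihydroxyvitamin D3 agonist at 37C.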
% is scaled to controls: 0 for no effect and ±100 for the full control effect.

O=[N+]([O-])c1ccc(CCO)cc1
inactive: Potency [1] | outcome [2] | Potency [3] | outcome [4] | outcome [5] | outcome [6] | outcome [7] | Potency [8] | outcome [9] | outcome [10]

Nc1cc(N)cc(C(=O)O)c1
inactive: Potency [1] | outcome [2] | Potency [3] | outcome [4] | outcome [5] | outcome [7] | Potency [8] | outcome [9] | outcome [10]

CCCC(=O)O[C@]1(C(=O)CCl)[C@@H](C)C[C@H]2[C@@H]3CCC4=CC(=O)C=C[C@]4(C)[C@@]3(F)C(=O)C[C@@]21C
inactive: Potency [1] | outcome [2] | Potency [3] | outcome [4] | outcome [5] | outcome [7] | Potency [8] | outcome [9]

CC1(C)SC(C)(C)SC(C)(C)S1
inactive: Potency [1] | outcome [2] | Potency [3] | outcome [4] | outcome [5] | outcome [6] | outcome [7] | Potency [8] | outcome [9]

O=C(O)c1ccccc1-c1ccc(C(F)(F)F)cc1
inactive: Potency [1] | outcome [2] | Potency [3] | outcome [4] | outcome [5] | outcome [6] | outcome [7] | Potency [8] | outcome [9]

CCN(CC)S(=O)(=O)c1ccc(C(=O)O)cc1
inactive: Potency [1] | outcome [2] | Potency [3] | outcome [4] | outcome [6] | Potency [8] | outcome [9]

O=C(O)Cc1cc(I)c(Oc2cc(I)c(O)c(I)c2)c(I)c1
inactive: Potency [1]

CC(C)(C)OC(=O)N1C[C@@H](F)C[C@H]1C(=O)O
inactive: Potency [1] | outcome [2] | Potency [3] | outcome [4] | outcome [6] | Potency [8] | outcome [9] | outcome [10]

C=C(C)C(=O)NCCC[N+](C)(C)C
inactive: Potency [1] | outcome [2] | Potency [3] | outcome [4] | outcome [5] | outcome [7] | Potency [8] | outcome [9] | outcome [10]

CCCCCCOC(=O)c1ccccc1O
inactive: Potency [1] | outcome [2] | Potency [3] | outcome [4] | outcome [5] | outcome [6] | outcome [7] | outcome [9] | outcome [10]

NC(=O)CCCCC1CCSS1 (stereo unspecified)
inactive: Potency [1] | outcome [2] | Potency [3] | outcome [4] | outcome [5] | outcome [7] | Potency [8] | outcome [9] | outcome [10]

Cc1ncc(CSSCc2cnc(C)c(O)c2CO)c(CO)c1O
inactive: Potency [1] | outcome [2] | Potency [3] | outcome [4] | outcome [5] | outcome [6] | outcome [7] | Potency [8] | outcome [9] | outcome [10]

Oc1cc(O)c2c(c1)O[C@H](c1ccc(O)c(O)c1)[C@H](O)C2
inactive: Potency [1] | outcome [2] | Potency [3] | outcome [4] | outcome [9] | outcome [10]

NCC[C@H](O)C(=O)N[C@@H]1C[C@H](N)[C@@H](O[C@H]2O[C@H](CN)[C@@H](O)[C@H](O)[C@H]2O)[C@H](O)[C@H]1O[C@H]1O[C@H](CO)[C@@H](O)[C@H](N)[C@H]1O
inactive: activity change, negative = cytotoxicity [1] 6.61% [at 0.55 µM] | activation [2] 0% [at 0.55 µM] | viability change, negative = cytotoxic [3] -2.06% [at 0.575 µM] | ratio activity, negative = inhibition [4] 4.4% [at 0.575 µM] | activity change, negative = cytotoxicity [8] 9.05% [at 0.55 µM]

CC(C)(O)c1ccccc1
inactive: Potency [1] | outcome [2] | Potency [3] | outcome [4] | Potency [8] | outcome [9] | outcome [10]

CC(C)=CC(=O)O
inactive: Potency [1] | outcome [2] | Potency [3] | outcome [4] | outcome [6] | Potency [8] | outcome [10]

OCC(O)[C@@H](O)[C@H](O)[C@H](O)CO[C@H]1O[C@H](CO)[C@@H](O)[C@H](O)[C@H]1O (stereo partly specified)
inactive: Potency [1] | outcome [2] | Potency [3] | outcome [4] | Potency [8]

[O-][N+](=Nc1ccccc1)c1ccccc1
inactive: Potency [1] | outcome [2] | Potency [3] | outcome [6] | Potency [8]

CN(C)CCOC(c1ccc(Cl)cc1)c1ccccn1 (stereo unspecified)
inactive: Potency [1] | outcome [2] | Potency [3] | outcome [4] | Potency [8] | outcome [9]

CC(C)N1C(=O)c2ccccc2C1=O
inactive: Potency [1] | outcome [2] | Potency [3] | outcome [4] | Potency [8] | outcome [9] | outcome [10]

C=CC(=O)OCCCCCC
inactive: Potency [1] | outcome [2] | Potency [3] | outcome [6] | Potency [8]

CCC(=O)/C=C/c1ccc(OC)cc1
inactive: Potency [1] | outcome [2] | Potency [3] | outcome [5] | outcome [6] | outcome [7] | outcome [9] | outcome [10]

CCCCCCCCCCCCCCC
inactive: Potency [1] | outcome [2] | Potency [3] | outcome [4] | Potency [8] | outcome [9]

CC(C)[N+](C)(C)CC(O)COc1cccc2ccccc12 (stereo unspecified)
inactive: Potency [1] | outcome [2] | Potency [3] | outcome [4] | Potency [8]

CCC(=O)c1cccc(Cl)c1
inactive: Potency [1] | outcome [2] | Potency [3] | outcome [4] | Potency [8] | outcome [9] | outcome [10]

CC(C)(O)Cc1ccccc1
inactive: Potency [1] | outcome [2] | Potency [3] | outcome [4] | Potency [8] | outcome [9]

COC(=O)c1ccc(C(=O)OC)c(C(=O)OC)c1
inactive: Potency [1] | outcome [2] | Potency [3] | outcome [4] | Potency [8]

CCn1c(=O)c2c(nc(/C=C/c3ccc(OC)c(OC)c3)n2C)n(CC)c1=O
inactive: Potency [1] | outcome [2] | Potency [3] | outcome [5] | outcome [7] | Potency [8] | outcome [9] | outcome [10]

CCCCCCCCCCCCCCCCCCOCC(O)CO (stereo unspecified)
inactive: Potency [1] | outcome [2] | Potency [3] | outcome [4] | outcome [6] | Potency [8] | outcome [10]

CCC(C)OC(=O)N1CCCCC1CCO (stereo unspecified)
inactive: Potency [1] | outcome [2] | Potency [3] | outcome [5] | outcome [7] | Potency [8] | outcome [9] | outcome [10]
